# Laboratory results taken from PMC5540273 (PLoS ONE, 2017).
# Legend:
# Conditions in all cases: concentration: 1 μM, replicates: in singlicate; n = 1
# SGK2 = tested on: SGK2
# SGK3 = tested on: SGK3
# SGK = tested on: SGK
# SIK2 = tested on: SIK2
# SIK = tested on: SIK
# SLK = tested on: SLK
# SNARK = tested on: T1, SNARK
# T1 construct: gene NUAK2
# SNRK = tested on: SNRK
# SRC = tested on: SRC
# SRMS = tested on: SRMS
# 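Also: KINOMEscan kinase panel screen.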
Structure (SMILES),%Inh (SGK2) [%],%Inh (SGK3) [%],%Inh (SGK) [%],%Inh (SIK2) [%],%Inh (SIK) [%],%Inh (SLK) [%],%Inh (SNARK) [%],%Inh (SNRK) [%],%Inh (SRC) [%],%Inh (SRMS) [%]
COc1ccc(CNC(=O)NC2CCN(c3ccnc(Nc4ccc(F)cc4)n3)C2)cc1 (stereo not shown) [GSK1379706],0,0,0,0,13,9,0,0,0,0
CCC(=O)c1c(-c2ccccc2)c2cc(Cl)ccc2c(=O)n1Cc1cc(C(=O)NC2CC2)n(C)n1,5,10,2,55,1,0,0,0,0,0
CCC(=O)c1c(-c2ccccc2)c2cc(Cl)ccc2c(=O)n1Cc1cc(S(C)(=O)=O)n(CC(F)F)n1,0,0,0,2,0,0,10,0,7,0
Cc1ccc(Oc2ccc(Nc3ncnc4cc[nH]c34)cc2C)cn1,5,5,12,0,21,10,6,32,16,22
COc1cc2nccc(Nc3ccc(OCc4ccc(NC(C)=O)cc4)cc3)c2cc1OC.Cl [GW440135],0,0,2,4,0,3,0,0,14,20
CCc1nc(-c2cccc(C)c2)c(-c2ccncc2)s1,0,0,0,4,2,26,0,9,0,0
CC(C)(C)c1ccc(C(=O)Nc2cn3cc(-c4ccccc4)ccc3n2)cc1,0,0,0,66,0,9,0,0,0,0
COc1cccc(C2=C(Nc3cccc(C(=O)O)c3)C(=O)NC2=O)c1 [SB-390770],11,48,8,7,10,35,72,0,0,0
Nc1nccc2scc(-c3ccc4c(c3)CCN4C(=O)Cc3ccccc3)c12 [GSK2576924],0,16,0,4,0,14,16,3,2,10
COC(=O)c1c(-c2ccccc2)c2cc(C)ccc2c(=O)n1Cc1ccccc1,0,0,0,0,3,0,0,0,0,0
Nc1n[nH]c2ncc(-c3ccccc3)cc12 [SB-517081],2,9,7,12,2,0,0,0,0,8
CCS(=O)c1ccc(-c2coc3ccc(-c4nnc(C)o4)cc23)cc1 (stereo not shown),13,23,7,5,13,0,30,0,0,0
COc1ccc(-c2cc3c(C)nc(N)nc3n([C@H]3CC[C@H](O)CC3)c2=O)cn1,0,0,0,0,0,0,0,0,0,0
COc1cc2ncn(-c3cc(OCc4ccncc4Br)c(C(N)=O)s3)c2cc1OC [GW854278],3,16,4,6,26,95.9,0,0,0,0
CCC(=O)c1c(-c2ccccc2)c2cc(Cl)ccc2c(=O)n1Cc1cc(S(C)(=O)=O)n(CC(N)=O)n1,0,0,0,2,0,0,0,0,0,0
COC(=O)c1c(-c2ccccc2)c2cc(Br)ccc2c(=O)n1Cc1ccc(NC(=O)CCC(=O)O)cc1,18,0,6,0,6,1,0,0,25,0
COc1cc(Nc2nccc(N3CCC(NC(=O)C(C)c4ccc(Cl)cc4)C3)n2)cc(OC)c1OC (stereo not shown) [GSK1379757],0,0,0,0,1,1,19,0,13,0

Structure (SMILES),%Inh (SGK2) [%],%Inh (SGK3) [%],%Inh (SGK) [%],%Inh (SIK2) [%],%Inh (SIK) [%],%Inh (SLK) [%],%Inh (SNARK) [%],%Inh (SNRK) [%],%Inh (SRC) [%],%Inh (SRMS) [%]
CCc1ccc(-c2ccc3c(c2)-c2nn(C)cc2S(=O)(=O)N3C)cc1,0,0,0,0,0,12,0,0,0,46
Fc1cccc(CSc2nnc(-c3ccc4c(c3)CCO4)o2)c1,24,9,8,0,12,5,12,10,5,0
COc1ccc(-c2cc3c(C)nc(N)nc3n([C@H]3CC[C@H](OCCO)CC3)c2=O)cn1,0,17,0,5,18,0,0,0,8,1
Nc1ncnc2c1ncn2-c1ccc(Cl)cc1 [AH2635],0,0,0,0,3,20,0,0,0,0
CCCC(=O)Nc1n[nH]c2ncc(-c3cccc4ccccc34)cc12 [SB-642057],0,26,0,0,0,14,0,0,0,4
Cc1ccccc1COc1cc(-n2cnc3cc(Cl)ccc32)sc1C(N)=O [GW813349],6,1,0,0,4,73,4,3,0,0
CCS(=O)(=O)c1ccc(OC)c(Nc2ncc(-c3ccc(F)cc3)o2)c1.Cl [GW591947],2,0,0,0,2,6,0,0,0,0
CCC(=O)c1c(-c2ccccc2)c2cc(Cl)ccc2c(=O)n1Cc1ccc(C(=O)O)cc1,6,0,1,7,0,0,0,0,0,0
CCCNC(=O)Nc1ccc(Oc2ncnc3ccn(C)c23)cc1,13,0,1,0,23,0,0,0,0,0
Nc1ncnc2c1ncn2-c1cccc(F)c1 [SKF-97560],38,0,37,0,1,18,13,20,22,14
COc1cc(Nc2nccc(N3CCC(NC(=O)C4COc5ccccc5O4)C3)n2)cc(OC)c1OC (stereo not shown) [GSK1379761],0,0,17,0,0,17,23,0,53,11
Nc1nc(-c2ccccc2F)c(-c2ccnc3ccccc23)s1 [GW560459],1,5,15,0,0,4,8,0,0,0
Cn1c(=O)c(F)c(Nc2ccc(I)cc2F)c2c(=O)n(OC[C@H](O)CO)cnc21,3,0,0,0,4,0,0,0,11,0
Cl.c1ccc(Cn2cnc3cc(Nc4ncnc5ccccc45)ccc32)cc1 [GW272142],0,0,0,0,0,20,0,0,0,0
Cc1cccc(-c2cc(-c3c[nH]nc3-c3ccccn3)ccn2)c1 [GW679395],6,0,0,0,0,0,0,0,53,0
COc1cc2nccc(Nc3cccc(Oc4ccccc4)c3)c2cc1OC.Cl [GW284543],0,0,37,0,0,21,0,0,7,55
O=C1NC(=O)C(c2ccccc2)=C1Nc1cccc(O)c1 [SB-390534],9,20,11,0,0,51,16,0,0,17
